Screen size: about 420,000 compounds; about 50,000 (12%) were called active. Roughly 26% stayed inconclusive and do not appear here. The entries come from a sample that favours actives as a whole. Entries that show only a call come without a potency. A number with no mark means an inactive call. The call rests on the fitted dose curve; in most records, active means well fitted inhibition curve with a large enough effect; inconclusive means small, poorly fitted or top-dose-only effect; inactive means flat fitted curve, though single readings scatter.
Assay: qHTS for Inhibitors of human tyrosyl-DNA phosphodiesterase 1 (TDP1): qHTS in cells in presence of CPT; further: nearly all actives have a fitted effect of over 55% in size
Details: chicken DT40 Tdp1-/-;hTDP1 cells + 20 nM CPT, ATP luminescence, 48 h; series mostly up to 46.2 µM
Method in brief: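 Chicken DT40 Tdp1-/- cells stably complemented with human TDP1 were seeded at 400 cells/well in medium containing 20 nM camptothecin, exposed to pin-transferred compounds, and grown at 37 °C for at least 48 hr. Viability was read as ATP luminescence.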
Potency means the concentration at half of the fitted maximal effect.

SMILES	Potency	activity change, negative = growth inhibition
COC(=O)c1cnc(Nc2cc(C)ccc2OC)c2ccccc12	inactive	–
O=C(NC1=CC(=O)c2ccccc2C1=O)c1ccccc1	0.651 µM (active)	–
CCc1nn(CC(=O)NCC(C)c2ccccc2)c(=O)c2cc3occc3n12 (configuration not stated)	inactive	–
COc1ccc(NC(=O)CCN2CCCC2)c(OC)c1	inactive	–
COc1c(C)cccc1C(=O)Nc1cc(Cl)ccc1N1CCOCC1	inactive	–
O=C(COc1ccc(Cl)cc1)Nc1ccc2oc(=O)ccc2c1	inactive	–
CCN(CC)CC(=O)Nc1nn(-c2ccccc2)nc1C(N)=O	inactive	–
COc1ccc(C(C)=O)cc1COc1ccc(Cl)c(C)c1	10.3 µM (active)	–
O=C(Nc1ccc2c(c1)OCCO2)C1c2ccccc2OCC(=O)N1Cc1ccccn1 (configuration not stated)	inactive	–
CCN1CCN(c2nc(Nc3cccc(F)c3)nc(N)c2[N+](=O)[O-])CC1	inactive	–
NS(=O)(=O)c1ccc(CCNc2nc(C(F)(F)F)nc3ccccc23)cc1	inactive	–
Cc1ccccc1NC(=O)Cc1nc(COC(=O)c2cccnc2Cl)cs1	inactive	–
COC(=O)c1ccc(NC(=O)c2cc(Cl)ccc2OC)cc1	inactive	–
CNC(=O)/C(C#N)=C/c1c(F)cccc1Cl	11.6 µM (active)	–
CCOCCCNC(=S)Nc1ccc2nc(N3CCN(CC)CC3)cc(C)c2c1	inactive	–
COc1ccc(S(=O)(=O)c2c[nH]c(=S)[nH]c2=O)cc1Cl	inactive	–
CC(OC(=O)c1ccc(Cl)cc1O)C(=O)NCCC1=CCCCC1 (configuration not stated)	inactive	–
COc1ccc(-c2noc(COc3ccc(Cl)c(C)c3)n2)cc1	inactive	–
CC1(C(=O)NS(=O)(=O)c2cccc(F)c2)CCN1C(=O)c1cccc2ccccc12 (configuration not stated)	inactive	–
Cc1cc(C)c(NC(=O)CSc2nc3nccnc3c(=O)n2CCc2c[nH]c3ccccc23)c(C)c1	inactive	–
Cc1nc2ccccc2c(=O)n1NC(=O)c1ccccc1	inactive	–
O=C(COc1ccc(-n2cnnn2)cc1)Nc1ccccc1Cl	inactive	–
Cc1cccc(C(=O)N2CCN(S(=O)(=O)N3CCCCC3)CC2)c1	inactive	–
CCOc1ccc(CCN2C(=O)C(=O)N([C@@H](CC(C)C)CN3CCC[C@H]3CN3C(=O)C(=O)NC[C@@H]3Cc3ccccc3)C[C@@H]2CC(C)C)cc1	inactive	–
FC(F)(F)c1cccc(-c2cn[nH]c2C2CCCN(Cc3cccn3-c3ccccn3)C2)c1 (configuration not stated)	–	-7.96% [at 9.04 µM]
COC(=O)c1onc(-c2c(OC)cc(OC)cc2OC)c1C(=O)OC	inactive	–

SMILES	Potency	activity change, negative = growth inhibition
O=C(NCC1CCCO1)/C(=C/c1ccc(Cl)cc1)NC(=O)c1ccccc1 (configuration not stated)	inactive	–
CC(=O)c1cccc(NC(=O)N2CCCC2C(=O)NCCc2ccccc2)c1 (configuration not stated)	inactive	–
CC(/C=C/C1(O)C(C)CC(=O)CC1(C)C)OC1OC(CO)C(O)C(O)C1O (configuration not stated)	inactive	–
COc1ccc(CNC(=O)c2ccc3oc(C(C)C)nc3c2)cc1	inactive	–
COc1cccc(-c2cc3nc4c(c(N5CCC6(CC5)OCCO6)n3n2)CCCC4)c1	23.1 µM (active)	–
O=C(CC1C(=O)NCCN1Cc1ccc(-c2ccccc2)cc1)NCc1ccncc1 (configuration not stated)	inactive	–
CCOC(=O)/C(C#N)=C/c1cn(CCC(=O)O)nc1-c1ccc(Br)cc1	inactive	–
O=S(O)CNc1ccc(S(=O)(=O)c2ccc(NCS(=O)O)cc2)cc1	inactive	–
COP1(=O)C[C@@H](O)[C@@H](O)[C@@H](COCc2ccccc2)O1 (some centres not stated)	inactive	–
O=C(O)/C=C/C(=O)NNc1ccc([N+](=O)[O-])cc1	20.6 µM (active)	–
Cc1csc(NC(=O)c2ccc(-c3ccc(Cl)cc3Cl)o2)n1	9.2 µM (active)	–
O=c1[nH]c2cc(Br)ccc2n2cccc12	inactive	–
CCOc1ccc(CCNC(=O)CN2C(=O)NC3(CCc4ccccc43)C2=O)cc1OCC (configuration not stated)	inactive	–
CN(C(=O)CN1CCN(c2cc(-c3ccc(OCc4ccccc4)cc3)ncn2)CC1)c1ccccc1	18.4 µM (active)	–
COc1ccc(-c2cc(C(=O)NCCCN3CCCC3=O)c3ccccc3n2)cc1OC	inactive	–
CC(C)c1ccc(CC(=O)N2CCC2(C)C(=O)NS(=O)(=O)c2ccc(C(C)(C)C)cc2)cc1 (configuration not stated)	inactive	–
CN(Cc1c(F)cccc1Cl)S(=O)(=O)c1cccs1	inactive	–
COc1ccc(N2C(=O)CS(=O)(=O)C23C(=O)N(Cc2ccc(C)cc2)c2ccccc23)cc1Cl (configuration not stated)	inactive	–
COc1cccc(CNC(C)C(=O)Nc2ccc(S(=O)(=O)N3CCCC3)cc2)c1 (configuration not stated)	inactive	–
CC(=O)c1ccc(NC(=O)CSc2nnc(NC(=O)Nc3ccccc3)s2)cc1	inactive	–
CCNC(=O)N1CCN(S(=O)(=O)c2ccc3c(c2)OCCCO3)CC1	inactive	–
FC(F)(F)Oc1ccccc1C(c1nnnn1C1CCCCC1)N1CCN(C/C=C/c2ccccc2)CC1 (configuration not stated)	18.4 µM (active)	–
O=C1CCN(Cc2ccc([N+](=O)[O-])cc2)CCN1[C@H](CO)Cc1ccccc1	inactive	–
CC1Cc2[nH][nH]c(=O)c2C(C2CCCC2)O1 (configuration not stated)	inactive	–
CC(C=Cc1ccccc1)=NNS(=O)(=O)c1ccc([N+](=O)[O-])cc1	inactive	–
COc1ccc(Cl)cc1NS(=O)(=O)c1cccc(C(=O)NC2CCC(O)CC2)c1 (configuration not stated)	inactive	–

SMILES	Potency	activity change, negative = growth inhibition
CCCCCCCCn1c2c(c(=N)c3c1CCC3)CCCC2	0.92 µM (active)	–
Cc1ccc(NC(=O)[C@H](Cc2ccccc2)NC(=O)C2CCNCC2)cc1	inactive	–
C=C(C)COc1ccc(-c2n[nH]c(C)c2-c2ccccc2)c(O)c1	14.6 µM (active)	–
O=C(c1ccc(F)cc1)N1CCC(n2nnc3ccccc32)CC1	inactive	–
COc1ccc(CNC(=O)C2=Cc3cccc(OC)c3OC2)cc1OC	inactive	–
O=C(Cc1ccccc1)Nc1ccc(C(=O)Nc2ccccc2C(=O)O)cc1	inactive	–
Cc1ccc(S(=O)(=O)N2CCCC2C(=O)NCc2ccco2)cc1 (configuration not stated)	inactive	–
CCCCC(=O)NCc1ccc(F)cc1	inactive	–
CC(=O)Nc1cccc(C(=O)OCC(=O)Nc2nnc(-c3ccccc3)o2)c1	inactive	–
C[C@@H]1CN([C@H](C)CO)C(=O)CCCn2cc(nn2)CO[C@H]1CN(C)S(=O)(=O)c1ccc(Oc2ccccc2)nc1	inactive	–
COC(C[C@@H](O)C[C@@H](O)[C@H](C)OCc1ccccc1)OC	inactive	–
Cc1ccc(S(=O)(=O)N(C)C)cc1NC(=O)c1n[nH]c(=O)c2ccccc12	18.4 µM (active)	–
COC(=O)CC1Oc2ccccc2-n2cc(-c3ccccc3)nc21 (configuration not stated)	14.6 µM (active)	–
CCCOc1ccc(C(=O)NCCc2ccccc2)cc1	inactive	–
Cc1c(C(=O)NCc2ccccc2)cnn1-c1ccccc1	inactive	–
CCCCc1ccc(NC(=O)CN2C(=O)NC(Cc3ccccc3)C2=O)cc1 (configuration not stated)	inactive	–
Cc1cccc(-c2nc(SCC(=O)Nc3cc(C)on3)c3c(=O)n(C)c(=O)n(C)c3n2)c1	inactive	–
COc1ccc(S(=O)(=O)NCC(=O)NCc2cc(=O)n(C)c(=O)n2C)cc1F	inactive	–
OCC[C@H]1C[C@@H](O)[C@H](O)[C@]2(OCCCc3ccccc32)O1	inactive	–
CN1CCCCCC1C(=O)NCCN1Cc2ccccc2OC(c2ccsc2)C1 (configuration not stated)	–	11.9% [at 9.04 µM]
COc1ccc(S(=O)(=O)n2cnc3ccccc32)c(C)c1	18.4 µM (active)	–
CC(=O)c1cnc(SCC(=O)O)nc1C	inactive	–
O=C(CSc1ccc(-c2ccc(Br)cc2)nn1)NCC1CCCO1 (configuration not stated)	inactive	–
COc1ccccc1CNC(=O)CCCN1C(=O)NC2(CCCC2)C1=O	inactive	–
NCCCNCCCCN(CCCN)/[N+]([O-])=N/O	13.3 µM (active)	–
CCCn1c(C(O)c2ccc(OCC)cc2)nc2ccccc21 (configuration not stated)	20.6 µM (active)	–

SMILES	Potency	activity change, negative = growth inhibition
Fc1ccccc1COc1cccc2cccnc12	inactive	–
Cc1ccc(Cn2c(=O)n(CCCC(=O)NCc3ccccc3Cl)c(=O)c3ccccc32)cc1	inactive	–
CC1CCN(C(=O)c2cccc(S(=O)(=O)N3CCCc4ccccc43)c2)CC1	16.4 µM (active)	–
CN1CCN(NC(=O)c2ccc(S(=O)(=O)N3CCCCCC3)cc2)CC1	inactive	–
N#CCCN(C(=O)COC(=O)c1ccc2c(c1)OCCO2)c1ccccc1	inactive	–
CCNC(=O)C1CCCN(C(=O)c2ccc(OC)cc2OC)CC1 (configuration not stated)	inactive	–
CCn1c(SCC(=O)N/N=C/C=C/c2ccccc2[N+](=O)[O-])nnc1-c1ccccc1	inactive	–
Cc1ccc2nc(CN3CCN(S(=O)(=O)c4ccc(C)c(C)c4)CC3)oc2c1	inactive	–
Cc1ccc(Cl)cc1NC(=O)CN1CCN(S(=O)(=O)N2CCOCC2)CC1	inactive	–
COc1ccc(Nc2nc(Cl)nc(NCc3ccco3)n2)cc1	inactive	–
Nc1nc2c(ncn2[C@@H]2O[C@H](CNCc3ccc(OCCCN4CCOCC4)cc3)[C@@H](O)[C@H]2O)c(=O)[nH]1	inactive	–
COc1ccc(S(=O)(=O)N2CCOC2CNC(=O)C(=O)NCc2ccncc2)cc1C (configuration not stated)	inactive	–
CCOc1ncccc1C(=O)Nc1ccc2c(c1)OCCO2	inactive	–
CSc1ncccc1C(=O)OCc1ccc(Br)cc1	inactive	–
COc1ccccc1C(=O)OCc1cc(=O)n2nc(-c3cccs3)sc2n1	inactive	–
C=CCOC(=O)C1=C[C@H](c2ccc(Br)cc2)C[C@H](OCCCCO)O1	inactive	–
CC(C)(C)NC(=O)NC(=O)COC(=O)C1c2ccccc2Oc2ccccc21	inactive	–
COc1ccc(/C=N/NC(=O)c2ccncc2)cc1CN1CCCc2ccccc21	inactive	–
Cc1ccc(-n2nc3ccc(NC(=O)/C=C/c4ccco4)cc3n2)cc1C	23.1 µM (active)	–
COc1ccc(NC(=O)CNc2cc(S(=O)(=O)N3CCOCC3)ccc2N2CCOCC2)c(OC)c1	inactive	–
COc1cc2c(cc1OC)CN(C(=O)c1ccc(S(=O)(=O)N3CCCCCC3)cc1)CC2	20.6 µM (active)	–
C/C(=N/OC(=O)c1cccc(C(F)(F)F)c1)c1cnccn1	inactive	–
Cc1cn([C@H]2C[C@H](O)[C@@H](CNC(=O)[C@H](N)Cc3cccnc3)O2)c(=O)[nH]c1=O	inactive	–
CS(=O)(=O)N1CCCC(C(=O)Nc2ccccc2C(F)(F)F)C1 (configuration not stated)	inactive	–
